{"source": "PubChem BioAssay (Tox21)", "note": "Records with an inconclusive call do not appear. A call without a number means that no potency is given here. Activity calls are given as the source filed them. Calls come from the whole dose curve. Potency is the fitted concentration of half-maximal effect.", "data": [{"biological_target": "5-hydroxytryptamine receptor 2A (Homo sapiens) (UniProt P28223)", "sequence (P28223 whole entry, looked up)": "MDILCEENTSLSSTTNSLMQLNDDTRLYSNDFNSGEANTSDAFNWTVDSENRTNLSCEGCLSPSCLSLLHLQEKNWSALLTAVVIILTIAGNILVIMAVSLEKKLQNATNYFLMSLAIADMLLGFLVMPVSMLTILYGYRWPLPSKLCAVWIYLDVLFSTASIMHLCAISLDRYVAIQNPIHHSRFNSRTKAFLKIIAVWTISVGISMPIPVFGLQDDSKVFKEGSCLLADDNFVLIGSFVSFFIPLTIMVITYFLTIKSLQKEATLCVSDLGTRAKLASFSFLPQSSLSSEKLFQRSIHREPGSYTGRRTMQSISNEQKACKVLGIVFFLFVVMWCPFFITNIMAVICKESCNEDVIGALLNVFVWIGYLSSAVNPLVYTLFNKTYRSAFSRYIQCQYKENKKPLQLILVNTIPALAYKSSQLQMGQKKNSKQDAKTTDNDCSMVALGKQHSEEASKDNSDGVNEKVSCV", "assay": "5-hydroxytryptamine receptor 2A (HTR2A) small molecule antagonists, cell-based qHTS assay (AID 1963586); note: nearly all actives have a fitted effect of over 45% in size", "conditions": "HTR2A-CHO cells, DOI-induced calcium flux, fluorescence; series mostly up to 61.5 µM", "source_text": "National Center for Advancing Translational Sciences [NCATS]\nDivision of Preclinical Innovation [DPI]\nU.S. Environmental Protection Agency [EPA]\nNational Institutes of Environmental Health Sciences [NIEHS]\nNational Toxicology Program [NTP]\nU.S. Food and Drug Administration [FDA]\nThe HTR2A receptor is a subtype of the 5-HT2 receptor that belongs to the serotonin receptor family and is a G protein-coupled receptor (GPCR). The HTR2A-CHO cell line stably expressing human 5-hydroxytryptamine receptor 2A (HTR2A) can be used for screening antagonists of interactions between 5-HT2 and its ligands. The HTR2A-CHO calcium flux assay is a homogeneous fluorescence-based assay for detecting the intracellular calcium level using FDSS kinetic plate reader system.\nTox21 Assay Protocol Summary:\nHTR2A-CHO cells were dispensed at 2000 cells/3uL/well in 1536-well black-clear bottom plates using a Multidrop Dispenser. After the assay plates were incubated at a 37 C/5% CO2 incubator for 18 h, 3 uL of Dye Loading Buffer was transferred to the assay plate by a Flying Reagent Dispenser. The assay plates were incubated at 37 C for 1h. For antagonist mode, 23 nL of compounds dissolved in DMSO, positive controls or DMSO only was transferred to the assay plate by a pin tool. After 5 min incubation at room temperature, 1.5 uL of 4-Iodo-2,5-dimethoxy-alpha-methylbenzeneethanamine hydrochloride (DOI) at 4nM was added to each well. The fluorescence intensity in the plates was measured using FDSS 7000EX kinetic plate reader for 3 min at 1 sec intervals.", "values": [{"smiles": "Cc1ccccc1N=Nc1ccc(N=Nc2c(O)ccc3ccccc23)c(C)c1", "Potency": "inactive"}, {"smiles": "C1CCOC1", "Potency": "inactive"}, {"smiles": "CC(CSC(=O)c1ccccc1)C(=O)N1C[C@@H](Sc2ccccc2)C[C@H]1C(=O)O", "note": "(stereo not given in full)", "activity, negative = inhibition": "20.9% [at 12.7 µM] (inactive)"}, {"smiles": "CCCCCCC(C)Nc1ccc(Nc2ccccc2)cc1", "note": "(stereo not given)", "Potency": "inactive"}, {"smiles": "CCN(C(=O)N(CC)c1ccccc1)c1ccccc1", "Potency": "inactive"}, {"smiles": "O=C(O)c1ccc(O)c(O)c1", "Potency": "inactive"}, {"smiles": "NC(=O)c1cc[n+](CC2=C(C(=O)[O-])N3C(=O)[C@@H](NC(=O)Cc4cccs4)[C@H]3SC2)cc1", "Potency": "inactive"}, {"smiles": "CCOC(=O)OCC", "Potency": "inactive"}, {"smiles": "CCCCCCCCCCC1CO1", "note": "(stereo not given)", "Potency": "inactive"}, {"smiles": "CCCCCCCC#N", "Potency": "inactive"}, {"smiles": "CCOc1ccc2nc(S(N)(=O)=O)sc2c1", "Potency": "inactive"}, {"smiles": "CN(C(=O)CN(CCO)CC(=O)N(C)C(C)(C)Cc1ccccc1)C(C)(C)Cc1ccccc1", "Potency": "inactive"}, {"smiles": "C[C@@H]1C[C@H]2[C@@H]3C[C@H](F)C4=CC(=O)C(Cl)=C[C@]4(C)[C@@]3(F)[C@@H](O)C[C@]2(C)[C@@]1(O)C(=O)CO", "Potency": "inactive"}, {"smiles": "CCCCCCC#CC(=O)OC", "Potency": "inactive"}, {"smiles": "O=C(Nc1cccc([N+](=O)[O-])c1)c1cc2ccccc2cc1O", "Potency": "inactive"}, {"smiles": "CC(=O)NCCCS(=O)(=O)O", "Potency": "inactive"}, {"smiles": "CC(=O)Oc1ccc(C2(c3ccc(OC(C)=O)cc3)Oc3ccccc3NC2=O)cc1", "Potency": "inactive"}, {"smiles": "c1csc(SSc2cccs2)c1", "Potency": "inactive"}, {"smiles": "CCCC1CCOC(C)S1", "note": "(stereo not given)", "Potency": "inactive"}, {"smiles": "CC(C)(C)c1cc(O)c(C(C)(C)C)cc1O", "Potency": "14.9 µM (active)"}, {"smiles": "CCOc1nc2cccc(C(=O)OC(C)OC(=O)OC3CCCCC3)c2n1Cc1ccc(-c2ccccc2-c2nn[nH]n2)cc1", "note": "(stereo not given)", "Potency": "inactive"}, {"smiles": "COc1cc(/C=C/c2ccccc2)oc(=O)c1", "Potency": "inactive"}, {"smiles": "O=C(c1ccccc1)c1ccccc1", "Potency": "inactive"}, {"smiles": "COCc1nnc(-c2ccc[n+]([O-])c2)n1-c1c(Cl)c(Cl)cc2[nH]c(=O)c(=O)[nH]c12", "Potency": "inactive"}, {"smiles": "CN1C[C@H]2c3ccccc3Oc3ccc(Cl)cc3[C@@H]2C1", "Potency": "inactive"}, {"smiles": "CCCCOC(=O)CCCCC(=O)OCCCC", "Potency": "inactive"}, {"smiles": "COc1ccc(CCN(C)CCCN2CCc3cc(OC)c(OC)cc3CC2=O)cc1OC", "Potency": "inactive"}, {"smiles": "c1coc(Cn2cccc2)c1", "Potency": "inactive"}, {"smiles": "Cc1ccc(Cl)c(N)c1Cl", "Potency": "inactive"}, {"smiles": "O=C(NN1CCCC1)NS(=O)(=O)c1ccc(Cl)cc1", "Potency": "inactive"}, {"smiles": "CCCCNc1ccc(C(=O)OCCOCCOCCOCCOCCOCCOCCOCCOCCOC)cc1", "Potency": "inactive"}, {"smiles": "C[C@H](CCC(=O)O)[C@H]1CC[C@H]2[C@@H]3CC[C@@H]4C[C@H](O)CC[C@]4(C)[C@H]3C[C@H](O)[C@]12C", "Potency": "inactive"}, {"smiles": "Oc1ccc2ccccc2c1", "Potency": "inactive"}, {"smiles": "N=C(N)N", "Potency": "inactive"}, {"smiles": "CC(CC=O)CCCC(C)(C)O", "note": "(stereo not given)", "Potency": "inactive"}, {"smiles": "CO[C@@]1(NC(=O)Cc2cccs2)C(=O)N2C(C(=O)O)=C(COC(N)=O)CS[C@@H]21", "Potency": "inactive"}, {"smiles": "O=C1C=CC(=O)N1c1ccccc1", "Potency": "inactive"}, {"smiles": "COc1cc(C(C)(C)C)c(O)c(C(C)(C)C)c1", "Potency": "inactive"}, {"smiles": "NCCCOCCOCCOCCCN", "Potency": "inactive"}, {"smiles": "CCN(CC)c1ccc2c(c1)Oc1cc(N(CC)CC)ccc1C21OC(=O)c2ccccc21", "Potency": "inactive"}]}]}
